# SENP8 block-1 = inhibitors of human SENP8 protease. actives 0.64% (n = 360,000). inhibition, % at 20 µM. AID 602440. recombinant SENP8, Nedd8 substrate fluorescence; in the data active = inhibition mostly above about 40%, no sharp cut-off; inactive = mostly below about 27%
# Target sequence (Q96LD8 whole entry, looked up): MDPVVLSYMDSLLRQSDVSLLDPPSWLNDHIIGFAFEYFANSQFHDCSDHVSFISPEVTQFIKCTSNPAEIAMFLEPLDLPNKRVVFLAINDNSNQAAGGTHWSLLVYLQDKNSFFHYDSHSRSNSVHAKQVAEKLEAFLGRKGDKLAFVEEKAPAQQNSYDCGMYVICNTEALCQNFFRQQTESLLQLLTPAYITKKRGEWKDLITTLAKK
# EBI2 block = blocks human EBI2 receptor beta-arrestin signaling; P32249; EBI2 beta-arrestin recruitment, luminescence, 7a,25-OHC stimulated; inhibition, % at 5 µM; actives 0.81% (n = 360,000); AID 651636; in the data active = inhibition above about 38%;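 note: enzyme fragment complementation signal reports receptor beta-arrestin coupling in cells; 0% = agonist plus DMSO wells and 100% = wells without agonist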
# Target sequence (P32249 whole entry, looked up, the tested form may be a part): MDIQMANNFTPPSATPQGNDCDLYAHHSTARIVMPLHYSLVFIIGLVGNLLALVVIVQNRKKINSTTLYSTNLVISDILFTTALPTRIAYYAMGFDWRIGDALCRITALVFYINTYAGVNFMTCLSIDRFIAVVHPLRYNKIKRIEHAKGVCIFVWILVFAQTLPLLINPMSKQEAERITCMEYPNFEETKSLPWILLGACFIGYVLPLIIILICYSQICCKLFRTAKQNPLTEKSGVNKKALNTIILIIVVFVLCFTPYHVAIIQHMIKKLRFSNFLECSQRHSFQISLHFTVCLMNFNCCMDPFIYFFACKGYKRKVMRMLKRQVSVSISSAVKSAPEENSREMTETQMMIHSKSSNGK
# AHR activator = activators of human aryl hydrocarbon receptor | actives 2.5% (n = 320,000) | P35869 | activation, % at 5 µM | AID 2796 | AHR-responsive luciferase reporter cells, luminescence; in the data active = activation above about 47%;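 note: 0% = vehicle wells and 100% = reference agonist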
# SENP7 inh = SENP7 protease inhibition; AID 434973; inhibition, % at 5 µM; recombinant SENP7, Z-RLRGG-aminoluciferin luminescence, 40 min; Q9BQF6; actives 1.5% (n = 330,000);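 active = inhibition above about 50% at the single test dose, limit read from the data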;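 note: plate controls were DMSO with enzyme for no effect and no enzyme buffer wells for full effect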
# SENP6 block = blocks the human protease SENP6; Q9GZR1; Recombinant SENP6 catalytic domain, aminoluciferin luminescence; inhibition, % at 10 µM; actives 1.8% (n = 330,000);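 active = inhibition above about 50% at the single tested dose, limit read from the data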;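 note: plate controls were DMSO wells with enzyme for no effect and DMSO wells lacking enzyme for full effect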
# SENP8 block-2 = blocks the human protease SENP8. AID 2540. inhibition, % at 10 µM. purified SENP8, Z-RLRGG-aminoluciferin cleavage, luminescence. Q96LD8. actives 1.2% (n = 330,000); in the data active = inhibition above about 50%
# * marks the source's active call; other numbers are inactive results; / = no result given. Compounds with a hit are over-represented: about 5% of the library has one in this group of screens.
SMILES,SENP8 block-1,EBI2 block,AHR activator,SENP7 inh,SENP6 block,SENP8 block-2
CC1=NN(c2ccccc2)C(=O)/C1=C\c1cn(C)c2ccccc12,26,17,28,6,-10,0
COC(=O)CCC(=O)Nc1ccc(S(=O)(=O)Nc2cc(OC)nc(OC)n2)cc1,9,-3,74*,9,-12,-9
C/C(=N/NC(=O)c1ccc(C)s1)c1ccncc1,1,0,/,-8,2,-5
O=C(Nc1cccc2ccccc12)OCc1cncs1,-17,2,57*,1,-9,-18
CC(=O)N1CCN(S(=O)(=O)c2cccc(C(=O)NC3CCCC(C)C3C)c2)CC1 (stereo unspecified),4,-8,/,/,/,/
NC(=O)c1cc([N+](=O)[O-])c(Cl)cc1NCc1cccnc1,11,7,58*,7,-18,-12
CCc1ccc(C(=O)CSc2nc3cc(S(=O)(=O)N4CCOCC4)ccc3n2CC)cc1,11,10,9,9,-4,-1
C#CCOCCOCCOCCNc1nc(N2CCN(C(=O)[C@H](CCC(=O)O)n3cc([C@@H](N)CO)nn3)CC2)nc(N2CCN(C(=O)[C@H](CCC(=O)O)n3cc([C@@H](N)CCSC)nn3)CC2)n1,3,-8,-1,-6,-2,-6
Cc1ccc(C)c2sc(N)nc12,4,-10,2,0,-9,-5
Cc1cccc(C)c1NC(=O)C(c1ccccc1OC(F)(F)F)N1CCN(C)CC1 (stereo unspecified),21,-2,/,/,/,/
CCOc1cc(NC(=O)c2ccco2)c(OCC)cc1NC(=O)Cc1cccc(OC)c1,-16,16,54*,2,-17,3
CCOc1ccc(S(=O)(=O)Nc2ccc(C(=O)N/N=C/c3c(C)nn(-c4ccccc4)c3N3CCCC3)cc2)cc1,-116,1,10,-8,-3,-8
CCOC(=O)c1c(C)[nH]c(C2=NNC(=Nc3cccc(Cl)c3)SC2)c1C,/,/,120*,1,13,1
O=C(N/N=C\c1cn[nH]c1-c1ccccc1)c1cccnc1,-7,-38,72*,-3,-6,-4
Nc1ncnc(Nc2ccccc2)n1,4,-4,-4,-11,-20,-11
O=C(/C=C/c1ccccc1)NCCSc1ccc(Cl)cc1,40*,18,2,12,-12,-1
O=c1cc2oc3cc(O)c(O)cc3c(-c3ccccc3[N+](=O)[O-])c-2cc1O,36,10,0,10,24,21
COc1ccc(/C=C/C(=O)Nc2ccccc2C(=O)O)cc1OC,-46,-2,-8,17,72*,63*
O=C(NCC1CC1)c1cc2c(c(-c3cccc(-c4ccccc4F)c3)n1)[C@@H](CCO)N(C(=O)CC1CC1)C2,21,19,/,/,/,/
CCc1cccc(OCC(=O)Nc2cc(S(=O)(=O)N3CCOCC3)ccc2N2CCCC2)c1,-12,-12,-3,-12,-12,1
CC(C)c1onc(C(=O)NCc2ccccc2)c1[N+](=O)[O-],16,-1,1,0,-8,-7
COc1ccc(C2C(C#N)=C(/N=C/N3CCN(C)CC3)OC3=C2C(=O)CC(C)(C)C3)cc1OC (stereo unspecified),5,-3,1,50*,-27,-7
Cc1cccc2cc(C#N)c(SCC(=O)N3CC(=O)Nc4ccccc43)nc12,-50,57*,33,7,-9,4
O=C(NNC(=O)C1CCN(C(=O)Nc2ccccc2)CC1)c1ccc(F)cc1,-24,-10,0,5,-3,3
COc1ccc(C(=O)COC(=O)c2cccnc2Cl)c(OC)c1,-5,10,10,25,35,11
SMILES,SENP8 block-1,EBI2 block,AHR activator,SENP7 inh,SENP6 block,SENP8 block-2
Cn1nc(C(=O)Nc2cccc(Cl)c2)cc1C(=O)Nc1cccc(Cl)c1,4,19,-4,-1,-8,-9
CCCc1nc(SCc2cccnc2)c2c(=O)n(C)c(=O)n(C)c2n1,11,-3,52*,-3,18,6
CC(C)NC(=S)NNc1nc2ccccc2s1,11,22,9,15,7,1
Cn1c(=O)c2nc(NCc3ccccc3)sc2n(C)c1=O,9,-5,/,/,/,/
Cc1ccccc1Nc1ncc(C#N)c(N)n1,6,-1,3,-12,-10,-17
COC(=O)c1ccc(N=Nc2c(C)[nH]n(-c3ccccc3)c2=O)cc1,33,2,78*,1,3,1
C=CCSc1nnc(C)c(/C=C/Nc2ccc(Cl)cc2)n1,1,7,13,-4,15,1
CCc1ccc([C@H]2[C@@H]3C(=O)C[C@@H]4C(=O)NC(=O)[C@@H]4[C@@H]3CN2S(=O)(=O)c2ccc(C)cc2)cc1,7,-12,/,/,/,/
O=C(NCc1ccc2c(c1)OCO2)C1CC(=O)N(CCc2ccc(Cl)cc2)C1 (stereo unspecified),2,31,-2,0,-2,0
Cc1ccc2cc(CN(CC3CCCO3)C(=S)Nc3ccccc3)c(=O)[nH]c2c1C (stereo unspecified),-4,-6,51*,0,1,1
O=C(NNc1ccc(O)cc1)c1ccc(Br)cc1,23,59*,1,9,8,7
Cc1ccc(N(C(=O)c2csnn2)C(C(=O)NC2CCCCC2)c2cccnc2)c(C)c1 (stereo unspecified),6,5,-3,3,-4,8
Nc1ncnc2c1ncn2[C@@H]1O[C@H](CNS(=O)(=O)c2cc3ccccc3s2)[C@@H](O)[C@H]1O,13,-6,/,0,/,/
CC(=O)Oc1cccc(/C=C2\C=C(c3ccc(C)cc3)OC2=O)c1,-63,10,1,-4,3,-12
COc1cc(NC(=O)c2cc3ccccc3o2)c(OC)cc1Cl,-90,21,62*,-2,-3,-9
COc1ccc(NC(=O)c2ccc3nc(C)sc3c2)cc1,10,27,-10,13,10,-26
CCn1c(SCC(=O)Nc2ccc(OC)c(S(=O)(=O)N3CCCCC3)c2)nnc1C1CC1,12,-6,/,3,-10,-8
Cn1ncc(Br)c1C(=O)Nc1ccc(Cl)cn1,21,8,65*,4,5,-3
COc1cccc(NC(=O)CN2C(=O)NC3(CCc4ccccc43)C2=O)c1 (stereo unspecified),6,2,1,2,-9,-5
COc1cc(OC)c2cc(C(=O)N/N=C/c3cccc(OC)c3O)[nH]c2c1,-445,-3,49*,6,-12,-3
CCN(C(=O)C(C)N1C(=O)/C(=C/c2ccco2)SC1=S)C1CCS(=O)(=O)C1 (stereo unspecified),48*,12,2,1,14,11
CC1Cc2nc(SCC(=O)Nc3nc4ccccc4s3)n(C)c(=O)c2S1 (stereo unspecified),17,0,60*,-9,-13,-3
COc1ccc(NC(=O)c2ccco2)cc1NC(=O)c1cc2ccccc2o1,-47,22,62*,-1,-1,6
CNC(=O)COc1ccc2oc3c(c2c1)CCCC3,6,3,7,-4,-3,1
NC(=O)Cn1cc(C(=O)COc2ccccc2)c2ccccc21,/,/,75*,15,-12,1
CCCCNC(=O)c1cc2c(C)cc(C)cc2[nH]1,-24,-1,55*,7,-12,-10

# Source: PubChem BioAssay
